# Measurements taken from ChEMBL document CHEMBL2218924, “A broad activity screen in support of a chemogenomic map for kinase signalling research and drug discovery” (Biochem J, 2013).
# Columns and labels:
# [1] = target: T1, Ephrin type-A receptor 3 (Homo sapiens) (UniProt P29320); settings: at 10 µM
# T1 sequence (whole entry): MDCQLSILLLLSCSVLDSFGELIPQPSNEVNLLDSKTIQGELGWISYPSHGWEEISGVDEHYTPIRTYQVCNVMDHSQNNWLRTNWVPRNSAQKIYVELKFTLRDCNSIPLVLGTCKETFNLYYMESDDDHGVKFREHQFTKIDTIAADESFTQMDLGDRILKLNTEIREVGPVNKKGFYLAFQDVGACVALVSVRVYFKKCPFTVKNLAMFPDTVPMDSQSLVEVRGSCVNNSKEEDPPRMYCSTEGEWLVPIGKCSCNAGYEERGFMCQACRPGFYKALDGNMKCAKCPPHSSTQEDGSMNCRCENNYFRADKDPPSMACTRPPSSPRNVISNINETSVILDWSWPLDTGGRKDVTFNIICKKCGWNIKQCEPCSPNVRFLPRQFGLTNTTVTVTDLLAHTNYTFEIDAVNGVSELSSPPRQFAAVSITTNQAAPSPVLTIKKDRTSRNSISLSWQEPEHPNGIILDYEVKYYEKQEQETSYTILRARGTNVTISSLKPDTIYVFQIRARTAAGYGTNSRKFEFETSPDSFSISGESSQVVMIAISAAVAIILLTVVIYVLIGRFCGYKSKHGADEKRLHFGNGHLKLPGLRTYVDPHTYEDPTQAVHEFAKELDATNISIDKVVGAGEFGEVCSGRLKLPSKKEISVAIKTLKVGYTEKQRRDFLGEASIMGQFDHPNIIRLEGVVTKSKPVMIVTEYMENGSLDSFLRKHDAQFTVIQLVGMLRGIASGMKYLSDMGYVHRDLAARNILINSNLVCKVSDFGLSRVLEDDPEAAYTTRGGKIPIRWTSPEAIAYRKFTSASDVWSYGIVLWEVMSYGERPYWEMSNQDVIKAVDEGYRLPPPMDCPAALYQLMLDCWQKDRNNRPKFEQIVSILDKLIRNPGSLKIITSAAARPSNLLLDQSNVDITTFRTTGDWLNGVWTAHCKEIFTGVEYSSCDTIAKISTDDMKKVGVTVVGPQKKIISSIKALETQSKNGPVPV
# [2] = target: Ephrin type-A receptor 4 (Homo sapiens) (UniProt P54764); settings: at 1 µM
# [3] = target: Ephrin type-A receptor 4 (Homo sapiens) (UniProt P54764); settings: at 10 µM
# [4] = target: Ephrin type-A receptor 5 (Homo sapiens) (UniProt P54756); settings: at 1 µM
# [5] = target: Ephrin type-A receptor 5 (Homo sapiens) (UniProt P54756); settings: at 10 µM
# [6] = target: Ephrin type-A receptor 7 (Homo sapiens) (UniProt Q15375); settings: at 1 µM
# [7] = target: Ephrin type-A receptor 7 (Homo sapiens) (UniProt Q15375); settings: at 10 µM
# [8] = target: T2, Ephrin type-A receptor 8 (Homo sapiens) (UniProt P29322); settings: at 1 µM
# T2 sequence (whole entry): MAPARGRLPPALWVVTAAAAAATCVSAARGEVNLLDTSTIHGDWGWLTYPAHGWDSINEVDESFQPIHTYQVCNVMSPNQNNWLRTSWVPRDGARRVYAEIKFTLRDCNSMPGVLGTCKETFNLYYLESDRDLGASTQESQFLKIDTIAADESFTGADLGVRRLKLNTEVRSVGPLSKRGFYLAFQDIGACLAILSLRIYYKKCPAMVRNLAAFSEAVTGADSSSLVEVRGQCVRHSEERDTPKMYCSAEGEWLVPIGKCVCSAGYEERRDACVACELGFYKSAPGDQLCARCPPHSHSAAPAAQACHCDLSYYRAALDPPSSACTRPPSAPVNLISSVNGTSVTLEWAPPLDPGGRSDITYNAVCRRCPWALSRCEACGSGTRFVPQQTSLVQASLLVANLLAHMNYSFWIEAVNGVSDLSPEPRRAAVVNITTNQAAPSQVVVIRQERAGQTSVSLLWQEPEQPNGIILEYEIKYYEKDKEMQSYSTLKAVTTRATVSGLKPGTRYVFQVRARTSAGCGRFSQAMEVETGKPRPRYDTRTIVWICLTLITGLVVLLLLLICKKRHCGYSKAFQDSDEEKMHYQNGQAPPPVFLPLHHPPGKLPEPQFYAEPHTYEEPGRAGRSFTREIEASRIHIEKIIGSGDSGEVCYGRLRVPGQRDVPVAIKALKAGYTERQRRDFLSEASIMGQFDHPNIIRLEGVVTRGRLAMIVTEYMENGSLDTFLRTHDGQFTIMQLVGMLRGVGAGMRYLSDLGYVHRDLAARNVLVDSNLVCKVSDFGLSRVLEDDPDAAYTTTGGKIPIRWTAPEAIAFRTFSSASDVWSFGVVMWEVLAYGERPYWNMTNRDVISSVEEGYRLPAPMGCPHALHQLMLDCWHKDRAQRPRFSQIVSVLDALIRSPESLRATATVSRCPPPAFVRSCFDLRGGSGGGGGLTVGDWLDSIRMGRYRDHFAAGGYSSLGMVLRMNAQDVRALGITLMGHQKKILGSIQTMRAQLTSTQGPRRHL
# [9] = target: T2, Ephrin type-A receptor 8 (Homo sapiens); settings: at 10 µM
# [10] = target: T3, Ephrin type-B receptor 1 (Homo sapiens) (UniProt P54762); settings: at 1 µM
# T3 sequence (whole entry): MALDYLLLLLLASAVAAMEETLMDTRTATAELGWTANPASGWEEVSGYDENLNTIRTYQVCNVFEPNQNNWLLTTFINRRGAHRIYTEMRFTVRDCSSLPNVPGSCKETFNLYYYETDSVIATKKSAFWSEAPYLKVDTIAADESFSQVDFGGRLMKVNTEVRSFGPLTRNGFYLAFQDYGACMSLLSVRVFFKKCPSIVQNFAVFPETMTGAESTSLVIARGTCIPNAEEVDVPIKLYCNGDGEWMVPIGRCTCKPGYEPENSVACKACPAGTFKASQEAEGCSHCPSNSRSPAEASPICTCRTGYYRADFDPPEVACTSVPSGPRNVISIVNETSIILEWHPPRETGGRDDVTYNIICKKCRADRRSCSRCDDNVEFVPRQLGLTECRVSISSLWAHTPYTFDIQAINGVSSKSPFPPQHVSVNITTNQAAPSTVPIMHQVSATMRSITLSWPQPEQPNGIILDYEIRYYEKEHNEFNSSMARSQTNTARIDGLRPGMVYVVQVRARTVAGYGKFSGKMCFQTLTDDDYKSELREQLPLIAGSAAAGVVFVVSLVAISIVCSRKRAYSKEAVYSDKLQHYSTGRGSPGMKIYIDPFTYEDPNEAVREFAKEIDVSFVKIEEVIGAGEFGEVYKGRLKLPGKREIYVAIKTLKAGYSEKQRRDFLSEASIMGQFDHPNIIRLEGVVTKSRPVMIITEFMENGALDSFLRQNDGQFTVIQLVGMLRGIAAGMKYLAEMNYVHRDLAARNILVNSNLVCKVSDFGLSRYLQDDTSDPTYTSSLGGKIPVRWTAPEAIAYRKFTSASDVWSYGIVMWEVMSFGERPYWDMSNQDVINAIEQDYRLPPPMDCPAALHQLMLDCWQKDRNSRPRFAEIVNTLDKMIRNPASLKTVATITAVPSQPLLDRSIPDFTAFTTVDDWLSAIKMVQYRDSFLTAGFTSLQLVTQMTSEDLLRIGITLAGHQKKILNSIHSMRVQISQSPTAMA
# Chain of Ephrin type-A receptor 7 (Homo sapiens) (Q15375 28-998 limits assumed): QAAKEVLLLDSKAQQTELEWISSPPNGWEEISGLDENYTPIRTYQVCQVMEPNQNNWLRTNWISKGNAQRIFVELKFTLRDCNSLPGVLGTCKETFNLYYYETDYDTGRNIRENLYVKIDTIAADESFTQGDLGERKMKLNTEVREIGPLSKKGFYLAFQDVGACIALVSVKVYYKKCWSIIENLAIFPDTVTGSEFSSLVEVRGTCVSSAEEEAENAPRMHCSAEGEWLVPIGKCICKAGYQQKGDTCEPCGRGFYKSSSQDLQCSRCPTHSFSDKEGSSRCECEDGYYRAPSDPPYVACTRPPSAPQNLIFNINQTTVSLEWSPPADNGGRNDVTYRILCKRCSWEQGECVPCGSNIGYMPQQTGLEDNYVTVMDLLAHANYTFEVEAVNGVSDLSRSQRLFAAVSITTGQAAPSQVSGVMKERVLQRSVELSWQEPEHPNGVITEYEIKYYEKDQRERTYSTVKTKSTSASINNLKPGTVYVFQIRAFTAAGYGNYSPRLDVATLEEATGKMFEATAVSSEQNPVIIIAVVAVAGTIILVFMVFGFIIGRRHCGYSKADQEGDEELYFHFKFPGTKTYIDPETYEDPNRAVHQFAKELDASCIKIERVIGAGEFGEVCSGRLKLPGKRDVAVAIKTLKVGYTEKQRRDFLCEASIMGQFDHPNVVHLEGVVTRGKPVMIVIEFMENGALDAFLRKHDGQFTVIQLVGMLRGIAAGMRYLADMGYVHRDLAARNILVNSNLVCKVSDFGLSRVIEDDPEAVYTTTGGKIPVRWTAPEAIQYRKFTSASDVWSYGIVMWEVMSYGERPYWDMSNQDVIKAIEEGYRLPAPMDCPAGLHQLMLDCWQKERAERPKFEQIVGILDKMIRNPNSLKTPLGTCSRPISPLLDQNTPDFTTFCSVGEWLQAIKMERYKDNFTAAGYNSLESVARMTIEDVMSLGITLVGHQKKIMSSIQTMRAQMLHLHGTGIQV
# Chain of Ephrin type-A receptor 5 (Homo sapiens) (P54756 whole entry): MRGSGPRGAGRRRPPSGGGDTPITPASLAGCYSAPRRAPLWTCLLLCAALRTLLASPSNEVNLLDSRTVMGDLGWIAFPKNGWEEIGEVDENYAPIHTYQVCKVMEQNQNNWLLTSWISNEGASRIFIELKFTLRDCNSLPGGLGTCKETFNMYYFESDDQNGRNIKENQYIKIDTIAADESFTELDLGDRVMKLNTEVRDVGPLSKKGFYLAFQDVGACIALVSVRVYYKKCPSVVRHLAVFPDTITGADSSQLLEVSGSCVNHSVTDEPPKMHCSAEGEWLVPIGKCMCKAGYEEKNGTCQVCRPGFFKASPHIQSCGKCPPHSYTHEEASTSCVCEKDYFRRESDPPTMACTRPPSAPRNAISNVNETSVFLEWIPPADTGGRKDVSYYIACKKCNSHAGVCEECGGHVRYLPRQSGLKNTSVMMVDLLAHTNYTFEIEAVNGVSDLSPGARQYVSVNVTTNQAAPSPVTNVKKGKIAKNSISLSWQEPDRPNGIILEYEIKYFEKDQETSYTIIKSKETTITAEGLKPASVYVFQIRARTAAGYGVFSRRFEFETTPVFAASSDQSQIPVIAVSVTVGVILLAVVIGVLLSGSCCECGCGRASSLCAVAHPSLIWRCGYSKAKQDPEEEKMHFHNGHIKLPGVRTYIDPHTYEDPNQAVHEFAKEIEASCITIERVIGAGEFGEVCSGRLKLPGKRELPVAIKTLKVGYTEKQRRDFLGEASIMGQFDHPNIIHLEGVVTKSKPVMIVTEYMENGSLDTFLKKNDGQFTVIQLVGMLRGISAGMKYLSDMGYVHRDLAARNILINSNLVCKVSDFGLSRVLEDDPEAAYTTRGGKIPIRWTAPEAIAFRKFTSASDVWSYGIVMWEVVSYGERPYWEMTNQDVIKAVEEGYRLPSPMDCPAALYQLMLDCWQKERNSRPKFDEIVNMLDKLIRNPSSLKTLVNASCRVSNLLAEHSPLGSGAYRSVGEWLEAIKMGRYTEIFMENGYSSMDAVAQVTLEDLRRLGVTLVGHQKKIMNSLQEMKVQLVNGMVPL
# Chain of Ephrin type-A receptor 4 (Homo sapiens) (P54764 whole entry): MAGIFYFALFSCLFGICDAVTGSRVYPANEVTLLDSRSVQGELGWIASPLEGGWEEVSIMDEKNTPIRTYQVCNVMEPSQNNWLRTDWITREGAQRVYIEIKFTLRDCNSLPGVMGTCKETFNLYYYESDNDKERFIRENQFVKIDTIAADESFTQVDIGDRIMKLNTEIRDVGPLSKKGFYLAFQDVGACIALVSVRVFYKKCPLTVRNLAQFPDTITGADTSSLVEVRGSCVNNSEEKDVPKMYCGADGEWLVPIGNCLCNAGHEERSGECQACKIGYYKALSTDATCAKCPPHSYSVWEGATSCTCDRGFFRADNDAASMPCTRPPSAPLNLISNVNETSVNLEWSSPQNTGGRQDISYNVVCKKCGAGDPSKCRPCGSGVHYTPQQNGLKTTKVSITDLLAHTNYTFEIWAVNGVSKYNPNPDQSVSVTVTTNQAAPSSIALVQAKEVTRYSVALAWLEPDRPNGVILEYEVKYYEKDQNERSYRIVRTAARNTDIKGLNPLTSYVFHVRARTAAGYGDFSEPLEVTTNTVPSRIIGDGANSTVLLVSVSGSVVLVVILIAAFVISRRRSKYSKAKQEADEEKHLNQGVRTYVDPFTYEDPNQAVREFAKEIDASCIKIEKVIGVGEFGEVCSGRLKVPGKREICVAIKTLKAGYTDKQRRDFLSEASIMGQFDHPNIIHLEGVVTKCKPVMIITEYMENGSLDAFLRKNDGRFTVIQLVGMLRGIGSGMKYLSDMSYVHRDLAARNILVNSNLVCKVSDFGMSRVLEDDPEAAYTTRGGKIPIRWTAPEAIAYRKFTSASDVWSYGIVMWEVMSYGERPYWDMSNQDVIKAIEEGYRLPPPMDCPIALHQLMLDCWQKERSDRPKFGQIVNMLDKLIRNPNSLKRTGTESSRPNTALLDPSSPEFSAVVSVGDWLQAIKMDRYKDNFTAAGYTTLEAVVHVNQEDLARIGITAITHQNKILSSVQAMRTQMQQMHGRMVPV
smiles,measurement,setting,value
C[S+]([O-])c1ccc(-c2nc(-c3ccc(F)cc3)c(-c3ccncc3)[nH]2)cc1 (stereo not given),residual activity,[1],86%
same,residual activity,[2],110%
same,residual activity,[3],80%
same,residual activity,[4],96%
same,residual activity,[5],48%
same,residual activity,[6],102%
same,residual activity,[7],65%
same,residual activity,[8],91%
same,residual activity,[9],43%
same,residual activity,[10],106%
